Bioassay records deposited in PubChem BioAssay by The Scripps Research Institute Molecular Screening Center.
DAX1 inh-1: inhibits human nuclear receptor DAX1; 340,000 compounds, 0.99% hits; HEK293 Gal4-DAX1 luciferase reporter, luminescence; inhibition, % at 6.75 µM; P51843;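 active = inhibition above the mean over all tested compounds plus 3 SD, cut at about 4.2% in these data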;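 note: 0% = DAX1-transfected cells with DMSO and 100% = empty-vector control cells with DMSO; inhibition shows as a rise in luminescence from relieved DAX1 repression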
Target sequence (P51843 207-470 limits assumed): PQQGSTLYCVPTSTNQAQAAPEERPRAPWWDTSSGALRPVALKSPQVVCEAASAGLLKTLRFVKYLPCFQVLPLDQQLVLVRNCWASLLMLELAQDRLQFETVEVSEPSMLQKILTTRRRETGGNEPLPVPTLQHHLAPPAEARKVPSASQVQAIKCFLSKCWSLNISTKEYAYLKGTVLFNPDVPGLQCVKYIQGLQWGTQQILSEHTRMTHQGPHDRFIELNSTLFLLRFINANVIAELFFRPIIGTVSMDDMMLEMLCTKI
DAX1 inh-2: inhibitors of DAX1 repression of SF-1 activated StAR promoter | 370,000 compounds, 1.1% hits | inhibition, % at 6.8 µM | HEK293T StAR-luciferase reporter, SF-1/DAX-1 repression relief;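 active = inhibition above the mean over all tested compounds plus 3 SD, cut at about 3.6% in these data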;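 note: 0% = DAX-1 cells with DMSO and 100% = cells lacking DAX-1 with DMSO; higher inhibition means more luminescence from relief of DAX-1 repression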
hgDAF-12 ag: activates the H. glycines DAF-12 receptor ligand-binding domain. AID 687014. 370,000 compounds, 1.8% hits. HEK293 GAL4-hgDAF12 UAS-luciferase reporter, agonist luminescence; normalized to butyrate control. activation, % at 6.8 µM;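 active = activation above a cutoff set at the mean of all screened compounds plus 3 SD, cut at about 10% in these data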;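 note: 0% = DMSO wells and 100% = sodium butyrate wells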
hcDAF12 agonist: H. contortus DAF-12 activation, primary screen. HEK293 hcDAF-12 lit1-tk-luc reporter, luminescence; 0% DMSO, 100% Δ7-dafachronic acid. activation, % at 6.8 µM. 370,000 compounds, 1.4% hits. AID 652067;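 active = activation above the mean of all tested compounds plus 3 SD, cut at about 5.5% in these data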;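 note: 100% = response to 3 µM Δ7-dafachronic acid high control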
ssDAF12 agonist: activates DAF-12 receptor from parasite S. stercoralis; HEK293 ssDAF-12/GRIP1 lit1-tk-luc reporter, luminescence; % of 3 µM dafachronic acid response; 370,000 compounds, 1% hits; activation, % at 6.8 µM;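 active = activation above the mean over all tested compounds plus 3 SD, cut at about 0.9% in these data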;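 note: 0% = DMSO-only wells and 100% = 3 µM delta7-dafachronic acid wells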
SMARCA2 act: activators of SMARCA2 function; MG213 cells, MMTV-luciferase reporter, dexamethasone, overnight; activation, % at 9.1 µM; 370,000 compounds, 1% hits; AID 652017; in the data active = activation above about 7.8%;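 note: 0% = vehicle wells and 100% = reference activator wells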
DAX1 inh confirm: NR0B1 (human) inhibition, confirmation; AID 652134; 2,400 compounds, 87% hits; inhibition, % at 6.8 µM; HEK293T StAR-promoter luciferase reporter, SF-1/DAX-1 repression; shares compounds with DAX1 inh-2;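 active = inhibition above the average of every tested compound plus 3 SD, cut at about 3.8% in these data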;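 note: 0% = DAX-1 cells with DMSO and 100% = no DAX-1 control cells with DMSO; active compounds raise luminescence by relieving repression of the StAR reporter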
SF1 mutant ctr: counter-screen for DAX1 inhibitors: nonselective inhibitors with SF-1 AF2 mutant | inhibition, % at 6.8 µM | HEK293 StAR-luciferase, luminescence | 2,400 compounds, 78% hits | AID 652136 | shares compounds with DAX1 inh-2;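 active = inhibition above the mean of all tested compounds plus 3 SD, cut at about 3% in these data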;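 note: 0% = DAX-1 transfected cells with DMSO and 100% = cells without DAX-1 with DMSO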
LXR ag: LXR-beta agonism as hcDAF-12 counter-screen; shares compounds with hcDAF12 agonist; activation, % at 6.8 µM; 3,400 tested, under 10 active; HEK293 Gal4-LXR tk-luc reporter, luminescence, 24 h; normalized: DMSO 0%, positive control 100%;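 active = mean percent activation of the reporter above a cutoff set as the average over tested compounds plus their standard deviation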
hcDAF12 conf: confirmation of H. contortus DAF-12 agonists; shares compounds with hcDAF12 agonist; HEK293 hcDAF-12 lit1-tk-luc reporter, luminescence; % of Δ7-dafachronic acid response; 3,400 compounds, 61% hits; activation, % at 6.8 µM;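 active = mean activation across triplicate tests above the threshold derived from the earlier primary screen, cut at about 5.5% in these data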;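 note: 0% = DMSO only wells and 100% = 3 µM Δ7-dafachronic acid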
Starred values were filed as active, the others as inactive; x = not tested or not shown. Shown are actives, neighbours in structure and some others; about 4.8% of the full set was active somewhere.

SMILES	DAX1 inh-1	DAX1 inh-2	hgDAF-12 ag	hcDAF12 agonist	ssDAF12 agonist	SMARCA2 act	DAX1 inh confirm	SF1 mutant ctr	LXR ag	hcDAF12 conf
O=S(=O)(/N=C(/Nc1nc2ccccc2s1)c1ccccc1)c1ccccc1	0.5	14.0*	11.6*	8.9*	1.5*	2.7	5.0*	4.2*	0.5	2.5
CCOn1c(=O)c(-c2ccc(C)cc2)[n+]([O-])c2ccccc21	1.6	-0.2	3.0	-0.1	-0.9	1.9	x	x	x	x
COc1ccc(C)cc1NC(=O)CN1CCN(C/C=C/c2ccccc2)CC1	-0.8	-0.9	-3.0	-1.2	-1.5	-2.9	x	x	x	x
O=C(Nc1ccncc1)c1cc2ccccc2cc1O	1.6	6.2*	12.4*	6.7*	-0.3	1.9	7.3*	5.8*	0.9	6.3*
Oc1cccc(/C=N/Nc2cccc3cccnc23)c1	2.7	5.7*	23.1*	21.3*	3.7*	6.8	20.2*	10.0*	2.1	24.6*
CCN(CC)C(=O)CC[C@H]1CC[C@]2(CCCN(Cc3cccnc3)C2)O1	x	2.1	0.5	2.0	-1.5	-1.6	x	x	x	x
CC(=O)c1c(C)[nH]c(C(=O)Nc2cccc(C)n2)c1C	0.3	11.6*	11.7*	6.9*	0.4	-0.3	10.7*	4.7*	1.1	2.5
COc1ccc(C)cc1-n1nnnc1SCC1CCCO1 (centres undefined)	-1.1	-0.7	-1.1	1.7	-0.5	-1.3	x	x	x	x
CCC(=O)c1ccc(/C=C/c2nc3ccccc3n2C)o1	-0.4	4.7*	24.9*	6.9*	1.4*	2.5	8.8*	5.4*	1.4	6.7*
Cc1cc(OCC(=O)OCC(=O)NC2CCCCCC2)ccc1Cl	-0.1	0.8	-0.8	0.1	-1.2	-2.1	x	x	x	x
O=C(CCc1ccccc1)NC(=S)Nc1cccc(Br)c1	0.9	-0.1	6.2	-1.3	-1.4	1.1	x	x	x	x
Cc1ccnc(N/N=C/c2ccccc2)n1	1.4	4.6*	12.8*	17.2*	0.1	1.3	11.2*	6.3*	0.5	3.0
O=C(Nc1ccc2c(c1)OCCO2)c1ccccc1Cl	1.9	9.0*	11.7*	7.2*	0.0	0.9	16.0*	9.4*	1.5	8.1*
CC[n+]1c(/C=C/c2ccc(OC(C)=O)c(OC)c2)ccc2ccccc21	1.5	1.8	6.5	-0.8	-0.5	7.4	x	x	x	x
Cc1ccc(/C=C/C(=O)N2CCc3ccccc32)o1	2.1	5.2*	12.5*	12.6*	1.3*	5.5	15.6*	7.3*	1.9	9.9*
COc1ccc2oc(C(=O)NCC3CCCO3)c(C)c2c1 (centres undefined)	1.3	6.5*	6.4	11.8*	0.6	3.2	5.1*	2.2	0.6	6.5*
CC(C)Oc1ccc(C(=O)NC2=NCCS2)cc1	-0.1	9.9*	22.3*	7.5*	0.4	4.1	13.6*	8.1*	1.1	4.4
CC1CCC(NC(=O)C(=O)Nc2ccc3c(c2)OCO3)CC1 (centres undefined)	1.6	7.8*	4.9	7.0*	0.2	5.5	8.9*	8.8*	1.1	5.7*
CCCCc1nc2cc(C(=O)N3CCC(OC)CC3)ccc2o1	1.7	0.8	2.6	2.5	-0.9	3.2	x	x	x	x
